Source: PubChem
The list is not random: actives were taken first. Their share in the collection is about 3.5%.
GPR151 ag – activators of human GPR151. 650,000 tested, 1% active. PathHunter beta-arrestin GPR151 cells, luminescence. Q8TDV0. activation, % at 11.2 µM. AID 1508602; in the data active = activation above about 4.9%;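 note: 0% = median of compound wells and 100% = cells with positive control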
Target sequence (Q8TDV0 whole entry, looked up): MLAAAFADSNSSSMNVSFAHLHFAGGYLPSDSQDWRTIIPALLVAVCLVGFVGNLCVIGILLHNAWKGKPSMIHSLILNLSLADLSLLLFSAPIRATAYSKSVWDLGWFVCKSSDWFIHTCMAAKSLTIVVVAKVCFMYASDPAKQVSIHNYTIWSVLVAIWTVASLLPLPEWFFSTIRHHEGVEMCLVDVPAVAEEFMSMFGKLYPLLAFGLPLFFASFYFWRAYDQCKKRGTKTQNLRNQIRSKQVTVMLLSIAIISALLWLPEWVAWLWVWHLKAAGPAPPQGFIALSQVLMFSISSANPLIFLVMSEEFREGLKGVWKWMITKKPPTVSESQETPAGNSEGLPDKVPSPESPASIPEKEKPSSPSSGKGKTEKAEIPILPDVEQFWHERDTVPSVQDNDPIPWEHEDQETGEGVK
MITF primary – blocks human microphthalmia-associated transcription factor; O75030; AlphaScreen MITF homodimerization, bead proximity signal; inhibition, % at 2.6 µM; 650,000 tested, 0.91% active; in the data active = inhibition above about 50%;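 note: 0% = vehicle wells with protein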
TEAD-YAP block – TEAD-YAP interaction inhibition; HEK-TIYL cells, TEAD-Gal4/YAP UAS-luciferase luminescence; inhibition, % at 9.12 µM; 640,000 tested, 1.4% active; AID 1259422; in the data active = inhibition above about 32%;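 note: 0% = median of test compound wells and 100% = reference inhibitor wells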
FBW7 activator – human FBW7 E3 ligase activation, primary screen; Q969H0; AlphaScreen FBW7–phospho-cyclin E peptide binding, activator screen; normalized activity (activation), % at 26.1 µM; 650,000 tested, 0.13% active; AID 1259310; in the data active = normalized activity above about 1.9%;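 note: purified mutant Fbw7 with reduced substrate affinity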
Starred values were filed as active, the others as inactive.

SMILES	GPR151 ag	MITF primary	TEAD-YAP block	FBW7 activator
Cc1ccc(C#N)c(SCc2nnc(-c3ccc(Cl)cc3)o2)n1	0	15	68*	0
N/C(=N\OC(=O)c1ccccc1Br)c1ccc(Cl)cc1	0	6	-54	0
COc1cc(Nc2nc(N3CCOCC3)nc3c2ncn3C2CCCCC2)cc(OC)c1OC	-2	23	9	0
Cc1cc(C(F)(F)F)c(C#N)c(N)c1C#N	1	8	4	1
Cc1ncn(-c2ccc(Nc3ncc4cccc(-n5cccn5)c4n3)cc2)n1	3	2	43*	0
CC(C)(C)c1ccc(C2C(C#N)=C(N)N(c3cc(C(F)(F)F)ccc3Cl)C3=C2C(=O)CCC3)s1 (configuration not stated)	-1	-2	-4	0
COc1cc(OC)cc(-c2nc(-c3ccccn3)no2)c1	-2	10	-41	0
COc1ccc(CCNc2nc(NC3CCC(O)CC3)nc3c2ncn3-c2ccccc2)cc1 (configuration not stated)	1	8	48*	0
COc1ccccc1C(=O)Nc1ccc(Nc2cc(-n3ccnc3)ncn2)cc1	0	1	37*	0
COc1cc(NC(=O)c2cccc(N3CCN(Cc4ccc5c(c4)OCO5)CC3)n2)cc(OC)c1OC	2	5	37*	0
CC(C)n1cnc2c(NCc3ccccc3)nc(-c3ccc(C(=O)NC4CC4)cc3)nc21	0	-9	-17	0
Cc1sc2nc(CSCC(=O)NCC(F)(F)F)[nH]c(=O)c2c1C	2	7	3	0
O=C(CCC(=O)c1ccc(Cl)cc1)OCc1ccc([N+](=O)[O-])cc1	1	-4	2	0
O=C(N/N=C/c1ccc([N+](=O)[O-])o1)c1ccc(F)cc1	-1	1	37*	0
COc1ccc(C2CC(=O)C3=C(C2)NC(C)=C(C(=O)OCc2ccccc2)C3c2ccc(OC)c(Br)c2)cc1 (configuration not stated)	-1	-12	48*	1
CC(=O)c1cccc(NC(=O)[C@@H](NC(=O)c2ccc(F)cc2)C(C)C)c1	-1	10	-1	0
C=CCn1c(N2CCC(C(=O)NCCCn3ccnc3)CC2)nc2ccccc21	0	-8	-3	0
CCOc1ccc(-n2cc(-c3ccccc3)c3c(N4CC(C)CC(C)C4)ncnc32)cc1 (configuration not stated)	0	1	-2	0
COc1ccc(C(=O)Nn2c(SCC(=O)NC3CCCCC3)nc3ccccc3c2=O)cc1	-1	9	81*	0
CCOC(=O)CCCCNCc1ccccc1F	1	7	2	0
CSC(Nc1ccc(Br)cc1)=C(C#N)C#N	1	-1	38*	0
CCOc1ccccc1CN1CCN(Cc2cc(=O)c3ccccc3[nH]2)CC1CCO (configuration not stated)	-1	-8	48*	0
CC1(C)OC(=O)C(=CNc2ccccc2Cl)C(=O)O1	0	6	-3	0
Cc1ccc(Cc2cnc(NC(=O)COc3ccccc3)s2)cc1	0	14	52*	0
Cc1[nH]n(-c2ccccc2)c(=O)c1/C=N/N/C(=N/c1ccccn1)c1ccccn1	2	52*	12	-1
SMILES	GPR151 ag	MITF primary	TEAD-YAP block	FBW7 activator
CCC/C(C)=C/Cc1c(O)c2c(c(C)c1OC)COC2=O	0	18	66*	0
CC1=CC(C)(C)N(S(=O)(=O)c2ccc(Cl)cc2)c2ccccc21	0	1	55*	0
CC(C)CC1=NN2C(=N)/C(=C/c3ccco3)C(=O)N=C2S1	-2	-1	-15	0
c1ccc(Nc2nc(Nc3ccc(N4CCOCC4)cc3)c3ncn(-c4ccsc4)c3n2)cc1	3	6	39*	0
CCN1CCc2c(sc(NC(C)=O)c2-c2nc3ccccc3s2)C1	0	10	69*	0
CCOc1ccc(NC(=O)NCCc2ccc(OC)c(OC)c2)cc1	-1	-4	4	0
Cc1cc(C(=O)Nc2cccc(O)c2)ccc1[N+](=O)[O-]	-1	15	-36	0
O=C1c2c(Cl)c(Cl)c(Cl)c(Cl)c2C(=O)N1c1ccc(C23CC4CC(CC(C4)C2)C3)cc1	1	-2	12	0
